# Screening data (PubChem)
# Only some compounds are listed: those with a hit (about 0.18% of all), similar ones and a draw of the others.
# Bim-Bcl-2 – disrupts Bim peptide binding to human Bcl-2; P10415; Bead-based flow cytometry, Bim peptide-Bcl-2 binding; inhibition, % at 10 µM; actives 0.06% (n = 190,000); in the data active = inhibition above about 40%
# Target sequence (P10415 whole entry, looked up): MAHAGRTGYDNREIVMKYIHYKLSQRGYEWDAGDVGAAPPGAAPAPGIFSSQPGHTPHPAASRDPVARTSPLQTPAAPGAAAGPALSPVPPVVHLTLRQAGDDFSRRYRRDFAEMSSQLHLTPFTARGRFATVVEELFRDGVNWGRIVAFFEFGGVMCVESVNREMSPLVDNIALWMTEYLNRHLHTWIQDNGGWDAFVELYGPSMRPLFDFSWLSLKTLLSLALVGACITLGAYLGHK
# Bim-Bfl-1 – inhibitors of Bim-Bfl-1 interaction, human | inhibition, % at 10 µM | actives 0.12% (n = 190,000) | Q16548 | Bead-based flow cytometry, Bim-Bfl-1 binding inhibition
# Bim-Bcl-W – inhibitors of Bim-Bcl-W interaction, human; inhibition, % at 10 µM; Q92843; AID 952; actives 0.02% (n = 190,000); bead-based flow cytometry, Bim peptide-Bcl-W binding;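 also: higher means less fluorescent Bim peptide bound to Bcl-W beads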
# Bim-Bcl-B – disrupts Bim peptide binding to human Bcl-B; Q9HD36; bead-based flow cytometry; inhibition, % at 10 µM; actives 0.073% (n = 190,000)
# Bcl-XL Bim block – inhibitors of Bim-Bcl-XL interaction, human. Q07817. Bim peptide-Bcl-XL binding, bead flow cytometry, fluorescence. inhibition, % at 10 µM. actives 0.04% (n = 190,000). AID 1007
# A number is an active result; 0 = inactive. Rule as the data show it, unless noted: active = inhibition above about 40%.
SMILES,Bim-Bcl-2,Bim-Bfl-1,Bim-Bcl-W,Bim-Bcl-B,Bcl-XL Bim block
CCOP(=S)(NN(Cc1ccccc1)C(=O)c1ccccc1)OCC,0,0,0,0,0
c1ccc(-c2nc(N3CCOCC3)s[n+]2-c2ccccc2)cc1,0,52,0,0,0
COP(=O)(CC(=O)O)c1ccccc1 (stereo not given),0,0,0,95,51
COC(=O)C(O)(c1ccc(N(C)C(=O)c2cccs2)cc1)C(F)(F)F (stereo not given),0,0,0,0,0
